Results reported in PubChem BioAssay (Tox21).
Results filed as inconclusive are left out. Activity calls are given as the source filed them. Unless noted, calls come from the whole dose curve; as a rule, active = well fitted curve in the direction sought with a large enough effect in the repeat runs; inconclusive = weak or mixed curves; inactive = no such curve, though single readings can be large; an effect the other way counts as inactive or inconclusive.

Key:
[1] = target: Aryl hydrocarbon receptor (Homo sapiens) (UniProt P35869); assay: qHTS assay to identify small molecule that activate the aryl hydrocarbon receptor (AhR) signaling pathway (AID 743085);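 note: HG2L7.5c1 human HepG2 liver cells with stably integrated DRE-driven firefly reporter; series mostly up to about 70 µM; nearly all actives have a fitted effect of over 15% in size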
In short: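 Luminescence (ONE-Glo) from a dioxin-responsive-element luciferase reporter in HG2L7.5c1 HepG2 cells after 24 hr compound exposure at 37C; viability measured by CellTiter-Fluor fluorescence beforehand.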

[2] = target: Peroxisome proliferator-activated receptor gamma (Homo sapiens) (UniProt P37231); assay: qHTS assay to identify small molecule agonists of the peroxisome proliferator-activated receptor gamma (PPARg) signaling pathway (AID 743094; active = well fitted activation curve with a large enough effect in the signal ratio in the repeat runs, not every such curve was filed as active; the % refers to the signal ratio)
In short: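 GeneBLAzer PPARg UAS-bla HEK293H cells carrying a stably integrated beta-lactamase reporter were pre-incubated 5 h at 37C, then exposed to compounds in DMSO for 17 h at 37C; LiveBLAzer B/G FRET substrate was added for 1 h at room temperature and fluorescence read.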

[3] = target: Peroxisome proliferator-activated receptor gamma (Homo sapiens) (UniProt P37231); assay: qHTS assay to identify small molecule antagonists of the peroxisome proliferator-activated receptor gamma (PPARg) signaling pathway (AID 743191; calls by dose curve; note: series mostly up to about 63 µM; nearly all actives have a fitted effect of over 30% in size)
In short: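 Beta-lactamase reporter under UAS control in HEK293H PPARg-bla cells; compound treatment 17 h at 37C. Read-out: fluorescence intensity after 1 h room-temperature incubation with LiveBLAzer B/G FRET substrate.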

[4] = qHTS assay to identify small molecule antagonists of the peroxisome proliferator-activated receptor gamma (PPARg) signaling pathway - cell viability counter screen (AID 743194); details: Potency: co-treated with 50 nM rosiglitazone; note: nearly all actives have a fitted effect of over 55% in size
In short: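 Viability was measured as CellTiter-Glo luminescence in GeneBLAzer PPARg UAS-bla HEK293H cells. These cells had been exposed 17 h at 37 C to compounds together with rosiglitazone at 50 nM final, with the beta-lactamase readout taken in the same wells.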

[5] = qHTS assay for small molecule activators of the heat shock response signaling pathway - cell viability counter screen (AID 743209); note: nearly all actives have a fitted effect of over 50% in size
In short: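 CellSensor HSE-bla HeLa cells, plated overnight at 37 C/5% CO2, were exposed to compounds in DMSO for 5 h at 37 C. Viability was then read in the same wells by CellTiter-Glo luminescence after 30 min at room temperature.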

[6] = qHTS assay for small molecule activators of the heat shock response signaling pathway (AID 743210; active = well fitted activation curve with a large enough effect in the signal ratio in the repeat runs, with a control signal flat, not every such curve was filed as active; the % refers to the signal ratio;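 note: HeLa cells with beta-lactamase reporter driven by heat shock elements; series mostly up to about 63 µM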)
In short: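 In HSE-bla HeLa cells, 5 h compound incubation (37 C) precedes addition of LiveBLAzer B/G substrate; after 2.5 h at room temperature, fluorescence intensity indicates reporter induction.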

[7] = qHTS assay to identify small molecule agonists of the peroxisome proliferator-activated receptor delta (PPARd) signaling pathway - cell viability counter screen (AID 743211); note: nearly all actives have a fitted effect of over 55% in size
In short: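 Viability was measured as CellTiter-Glo luminescence (30 min, room temperature) in the same wells as the beta-lactamase readout. GeneBLAzer PPARd UAS-bla HEK293H cells received compound after 5 h plating and were incubated 17 h at 37 C.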

[8] = target: Peroxisome proliferator-activated receptor delta (Homo sapiens) (UniProt Q03181); assay: qHTS assay to identify small molecule agonists of the peroxisome proliferator-activated receptor delta (PPARd) signaling pathway (AID 743212; calls by dose curve)
In short: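 HEK293H UAS-bla reporter cells, human PPARd system; compounds delivered in DMSO after 5 h plating, then at 37 C. Beta-lactamase FRET read, 2 h RT substrate step.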

[9] = qHTS assay to identify small molecule antagonists of the peroxisome proliferator-activated receptor delta (PPARd) signaling pathway - cell viability counter screen (AID 743213); note: nearly all actives have a fitted effect of over 50% in size
In short: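 HEK293H cells with the PPARd UAS-bla reporter, co-treated 17 h at 37 C with compounds and L165041 (300 nM final), were lysed with CellTiter-Glo. Luminescence indicated viable cell content.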

[10] = target: Peroxisome proliferator-activated receptor delta (Homo sapiens) (UniProt Q03181); assay: qHTS assay to identify small molecule antagonists of the peroxisome proliferator-activated receptor delta (PPARd) signaling pathway (AID 743215; active = well fitted inhibition curve with a large enough effect in the signal ratio in the repeat runs, not every such curve was filed as active; the % refers to the signal ratio;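 note: cells stimulated with agonist L165041 at 300 nM final during compound exposure; series mostly up to about 62 µM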)
In short: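 PPARd UAS-bla HEK293H cells were pre-incubated 5 h at 37 C, then given test compounds in DMSO plus agonist L165041 (300 nM final). After 17 h at 37 C, beta-lactamase FRET substrate was added; fluorescence read after 2 h at room temperature.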

[11] = qHTS assay to identify small molecule agonists of the farnesoid-X-receptor (FXR) signaling pathway - cell viability counter screen (AID 743218); note: nearly all actives have a fitted effect of over 45% in size
In short: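 FXR-UAS-bla HEK 293T cells, plated 5 h at 37 C, were exposed to compounds for 16 h at 37 C. CellTiter-Glo was then added to the same wells as the bla readout; luminescence read after 30 min at room temperature.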

[12] = qHTS assay to identify small molecule antagonists of the farnesoid-X-receptor (FXR) signaling pathway - cell viability counter screen (AID 743221; active = well fitted cell-killing curve with a large enough effect in the repeat runs, not every such curve was filed as active; note: nearly all actives have a fitted effect of over 50% in size)
In short: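 Cytotoxicity counter screen run in the FXR-bla reporter wells: HEK 293T cells exposed to compound with 50 uM (final) chenodeoxycholic acid for 16 h, 37 C, then viability measured by CellTiter-Glo luminescence after 30 min, room temperature.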

[13] = target: Vitamin D3 receptor (Homo sapiens) (UniProt P11473); assay: qHTS assay to identify small molecule agonists of the vitamin D receptor (VDR) signaling pathway (AID 743222; calls by dose curve)
In short: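 VDR-bla cells were plated 4 h at 37C/5% CO2, then exposed to compounds in DMSO for 16 h. After LiveBLAzer B/G FRET substrate addition and 2 h at room temperature, beta-lactamase reporter fluorescence was read.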

[14] = qHTS assay to identify small molecule agonists of the vitamin D receptor (VDR) signaling pathway - cell viability counter screen (AID 743224); note: series mostly up to about 63 µM; nearly all actives have a fitted effect of over 50% in size
In short: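 VDR-bla cells were preincubated 4 h at 37C/5% CO2, then exposed to compounds for 16 h. After the 2 h room-temperature bla FRET read, CellTiter-Glo was added to the same wells and luminescence read after 30 min.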

[15] = qHTS assay to identify small molecule that activate the aryl hydrocarbon receptor (AhR) signaling pathway - cell viability counter screen (AID 743086);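 note: HepG2 liver cells carrying the AhR DRE luciferase reporter; series mostly up to about 70 µM; nearly all actives have a fitted effect of over 45% in size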
In short: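 Cytotoxicity counter screen: CellTiter-Fluor signal (30 min, 37 C) in 4000 HepG2 cells/well carrying the DRE-luciferase reporter, following 24 h compound exposure at 37 C.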

[16] = qHTS assay for small molecule agonists of the antioxidant response element (ARE) signaling pathway (AID 743202; active = well fitted activation curve with a large enough effect in the signal ratio in the repeat runs, not every such curve was filed as active; the % refers to the signal ratio)
In short: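 An ARE-responsive beta-lactamase gene stably integrated in HepG2 cells serves as reporter. After 5 h plating and 16 h compound incubation at 37 C, fluorescence of the B/G FRET substrate was measured.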

[17] = qHTS assay for small molecule agonists of the antioxidant response element (ARE) signaling pathway - cell viability counter screen (AID 743203; calls by dose curve; note: nearly all actives have a fitted effect of over 55% in size)
In short: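 CellSensor ARE-bla HepG2 cells, 2,000 per well, rested 5 hrs at 37C/5% CO2, then exposed to compound in DMSO for 16 hrs; viability read as CellTiter-Glo luminescence after 30 min at room temperature, in the reporter wells.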

[18] = target: Bile acid receptor (Homo sapiens) (UniProt Q96RI1); assay: qHTS assay to identify small molecule antagonists of the farnesoid-X-receptor (FXR) signaling pathway (AID 743217; active = well fitted inhibition curve with a large enough effect in the signal ratio in the repeat runs, not every such curve was filed as active; the % refers to the signal ratio)
In short: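 FXR-UAS-bla HEK 293T cells pre-incubated 5 h at 37 °C, then exposed to compounds with chenodeoxycholic acid (50 uM final) for 16 h at 37 °C. Beta-lactamase reporter read by LiveBLAzer B/G FRET substrate fluorescence after 2 h at room temperature.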

[19] = target: Bile acid receptor (Homo sapiens) (UniProt Q96RI1); assay: qHTS assay to identify small molecule agonists of the farnesoid-X-receptor (FXR) signaling pathway (AID 743220; active = well fitted activation curve with a large enough effect in the signal ratio in the repeat runs, not every such curve was filed as active; the % refers to the signal ratio)
In short: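 Beta-lactamase reporter under UAS control in GeneBLAzer FXR HEK 293T cells (5000/well) measured with LiveBLAzer FRET substrate after 2 h at room temperature. Compound exposure lasted 16 h at 37C.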

[20] = target: Vitamin D3 receptor (Homo sapiens) (UniProt P11473); assay: qHTS assay to identify small molecule antagonists of the vitamin D receptor (VDR) signaling pathway (AID 743223; active = well fitted inhibition curve with a large enough effect in the signal ratio in the repeat runs, not every such curve was filed as active; the % refers to the signal ratio)
In short: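 Antagonist mode: compound added to VDR-bla cells alongside agonist 1alpha,25-dihydroxyvitamin D3 (3 nM final), incubation 16 h at 37C. Read-out is LiveBLAzer FRET fluorescence, 2 h at room temperature.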

Measured: Potency

Aryl hydrocarbon receptor (Homo sapiens), sequence (P35869 whole entry, looked up): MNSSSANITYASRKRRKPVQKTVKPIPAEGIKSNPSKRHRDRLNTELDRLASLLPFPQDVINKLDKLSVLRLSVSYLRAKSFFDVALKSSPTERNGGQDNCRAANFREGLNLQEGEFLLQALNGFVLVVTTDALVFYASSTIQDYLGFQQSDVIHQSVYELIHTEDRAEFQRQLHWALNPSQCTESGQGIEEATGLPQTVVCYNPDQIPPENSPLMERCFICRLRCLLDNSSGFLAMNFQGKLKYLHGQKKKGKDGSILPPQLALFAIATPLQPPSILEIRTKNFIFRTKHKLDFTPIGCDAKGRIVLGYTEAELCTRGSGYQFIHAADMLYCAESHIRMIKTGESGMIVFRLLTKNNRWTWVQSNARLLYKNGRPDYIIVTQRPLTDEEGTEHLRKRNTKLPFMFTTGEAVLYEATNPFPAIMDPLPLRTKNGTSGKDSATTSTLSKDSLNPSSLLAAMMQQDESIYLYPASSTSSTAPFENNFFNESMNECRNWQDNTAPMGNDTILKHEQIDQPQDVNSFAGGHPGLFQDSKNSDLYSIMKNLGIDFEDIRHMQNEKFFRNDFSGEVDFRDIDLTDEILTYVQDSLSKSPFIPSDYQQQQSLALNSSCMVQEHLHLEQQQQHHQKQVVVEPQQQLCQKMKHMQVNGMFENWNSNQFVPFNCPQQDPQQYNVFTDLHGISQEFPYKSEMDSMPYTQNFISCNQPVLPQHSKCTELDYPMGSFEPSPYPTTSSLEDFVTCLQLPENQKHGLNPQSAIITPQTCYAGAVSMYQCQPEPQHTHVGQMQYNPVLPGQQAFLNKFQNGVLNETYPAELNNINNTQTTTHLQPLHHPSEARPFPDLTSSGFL
Bile acid receptor (Homo sapiens), sequence (Q96RI1 whole entry, looked up): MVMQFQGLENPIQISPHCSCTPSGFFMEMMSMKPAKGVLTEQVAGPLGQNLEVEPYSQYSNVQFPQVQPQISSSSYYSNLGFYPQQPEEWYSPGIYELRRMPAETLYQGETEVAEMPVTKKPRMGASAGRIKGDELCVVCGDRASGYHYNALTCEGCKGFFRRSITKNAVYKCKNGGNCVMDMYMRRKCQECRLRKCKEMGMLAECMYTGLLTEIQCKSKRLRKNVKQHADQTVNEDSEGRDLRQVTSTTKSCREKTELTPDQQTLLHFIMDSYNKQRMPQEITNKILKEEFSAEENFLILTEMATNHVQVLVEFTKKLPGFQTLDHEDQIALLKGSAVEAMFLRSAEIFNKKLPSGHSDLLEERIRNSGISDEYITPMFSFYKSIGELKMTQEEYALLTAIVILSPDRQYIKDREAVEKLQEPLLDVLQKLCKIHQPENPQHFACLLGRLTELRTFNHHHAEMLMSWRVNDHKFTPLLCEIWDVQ
Peroxisome proliferator-activated receptor gamma (Homo sapiens), sequence (P37231 whole entry, looked up): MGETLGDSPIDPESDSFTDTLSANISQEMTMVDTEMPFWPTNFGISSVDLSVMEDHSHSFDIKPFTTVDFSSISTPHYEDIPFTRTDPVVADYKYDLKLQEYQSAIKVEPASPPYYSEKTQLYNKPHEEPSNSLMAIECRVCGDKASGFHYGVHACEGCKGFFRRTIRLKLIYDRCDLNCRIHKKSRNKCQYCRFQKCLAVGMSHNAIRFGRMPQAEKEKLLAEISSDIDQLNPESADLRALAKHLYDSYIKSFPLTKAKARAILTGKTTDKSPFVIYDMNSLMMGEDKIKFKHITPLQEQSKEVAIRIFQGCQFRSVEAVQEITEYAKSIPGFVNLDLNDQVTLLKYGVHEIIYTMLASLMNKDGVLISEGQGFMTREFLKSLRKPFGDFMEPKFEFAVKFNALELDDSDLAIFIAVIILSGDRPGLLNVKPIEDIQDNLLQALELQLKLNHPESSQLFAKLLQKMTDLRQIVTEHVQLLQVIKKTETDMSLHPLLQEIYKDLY
Peroxisome proliferator-activated receptor delta (Homo sapiens), sequence (Q03181 whole entry, looked up): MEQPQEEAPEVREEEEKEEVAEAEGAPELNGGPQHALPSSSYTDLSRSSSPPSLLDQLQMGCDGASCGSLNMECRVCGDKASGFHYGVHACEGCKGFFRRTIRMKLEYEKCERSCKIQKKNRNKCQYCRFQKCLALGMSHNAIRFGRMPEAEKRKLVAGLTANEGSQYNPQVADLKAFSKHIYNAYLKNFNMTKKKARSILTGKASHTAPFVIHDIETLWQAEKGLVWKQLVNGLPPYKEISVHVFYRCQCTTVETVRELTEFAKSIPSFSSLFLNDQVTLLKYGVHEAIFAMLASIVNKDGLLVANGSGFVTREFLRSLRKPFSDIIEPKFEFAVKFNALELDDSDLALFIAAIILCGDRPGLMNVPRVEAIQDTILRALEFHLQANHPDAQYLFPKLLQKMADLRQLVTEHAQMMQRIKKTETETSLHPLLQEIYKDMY
Vitamin D3 receptor (Homo sapiens), sequence (P11473 whole entry, looked up): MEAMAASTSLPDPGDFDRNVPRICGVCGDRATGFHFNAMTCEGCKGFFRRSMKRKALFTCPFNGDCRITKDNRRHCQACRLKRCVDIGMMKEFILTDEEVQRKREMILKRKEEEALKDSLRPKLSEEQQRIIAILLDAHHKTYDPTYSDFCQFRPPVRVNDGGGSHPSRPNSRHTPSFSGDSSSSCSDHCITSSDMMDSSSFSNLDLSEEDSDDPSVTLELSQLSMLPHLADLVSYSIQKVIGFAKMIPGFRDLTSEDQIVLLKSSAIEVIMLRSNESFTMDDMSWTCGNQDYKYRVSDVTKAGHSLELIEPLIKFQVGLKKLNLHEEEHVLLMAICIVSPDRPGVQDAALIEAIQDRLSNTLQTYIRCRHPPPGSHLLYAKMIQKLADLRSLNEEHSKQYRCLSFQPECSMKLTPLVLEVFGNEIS

N#CCNCC#N
not listed: [15] | [16] | [17] | [18] | [19] | [20]
inactive: all other assays above

CC(C)CC(N(C)C)C1(c2ccc(Cl)cc2)CCC1 (stereo not drawn)
not listed: [2] | [3] | [4] | [6] | [10]
inactive: all other assays above

CC1(C)C(=O)NC(=O)NC1=O
not listed: [3] | [8] | [10] | [15] | [16] | [18] | [19] | [20]
inactive: all other assays above

C(CCOCC1CO1)COCC1CO1 (stereo not drawn)
not listed: [2] | [3] | [4] | [11] | [13] | [16] | [20]
inactive: all other assays above

CCSC(=O)N(CC)C1CCCCC1
not listed: [3] | [9] | [13] | [15] | [20]
inactive: all other assays above

Cc1nc(N)nc(N)n1
not listed: [2] | [3] | [8] | [9] | [16] | [18] | [19]
inactive: all other assays above

CCCSC(=O)N(CCC)CCC
not listed: [2] | [3] | [4] | [18] | [19] | [20]
inactive: all other assays above

CN/C(=N\[N+](=O)[O-])NCC1CCOC1 (stereo not drawn)
not listed: [2] | [3] | [4] | [8] | [10] | [13] | [16] | [17]
inactive: all other assays above
